Screens (PubChem BioAssay)
Rows were chosen to be rich in hits. Some 8% of all compounds tested hit in one or more screens of this group.
KB-V1 cytotox: KB-V1 MDR subline cytotoxicity; KB-V1 MDR cells viability, CellTiter-Glo, 72 h; Potency, µM (doses to about 46.1 µM), most hits filed as cytotoxic; actives 3.4% (n = 400,000); further: on the % scale 0 is the no-effect control and ±100 the full control effect; nearly all actives have a fitted effect of over 60% in size
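Potencies derive from concentration-effect curves fitted to normalized luminescence (CellTiter-Glo) of KB-V1 cells treated for 72 h at 37 degrees C in phenol-red-free DMEM containing 10% FBS.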
SW480 rereplic: inducers of DNA re-replication in SW480 colon cancer cells; Potency, µM (top dose mostly 46.1 µM), for the others: top-dose re-replication activation, actives largely listed as activators; AID 624297; SW480 DNA re-replication, Hoechst DNA content imaging, 48 h; actives 1.8% (n = 340,000); further: % of control where 0% means no effect; nearly all actives have a fitted effect of over 55% in size
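Quantitative HTS format with DMSO vehicle controls; 48 hr drug incubation at 37 C, then 40 min Hoechst staining and scanning imager measurement at 405 nm excitation.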
KB-3-1 cytotox: KB-3-1 parental cell cytotoxicity; KB-3-1 viability, CellTiter-Glo ATP luminescence, 72 h; Potency, µM (highest dose often 46.1 µM), usual class: cytotoxic; AID 1347075; actives 1.4% (n = 400,000); further: on the % scale 0 is the no-effect control and ±100 the full control effect; nearly all actives have a fitted effect of over 60% in size
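Screening of KB-3-1 cells (DMEM, 10% FBS, phenol-red free) ran from lowest to highest compound concentration; after 72 h at 37 °C viability was read luminescently and curves fitted.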
HT1080 IDH1KD tx: HT-1080 IDH1 knockdown cell toxicity (counter line); AID 686971; HT-1080 IDH1 knockdown viability, ATP luminescence, 48 h; actives 2% (n = 360,000); Potency, µM (top dose mostly 46.1 µM), for inactives: at the highest dose activity, negative = toxicity, most hits filed as cytotoxic;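 further: 0% = DMSO wells and -100% = cell-free medium wells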
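IDH1KD HT-1080 cells, 750/well, RPMI + 5% FBS; compound pinned after 2 h settling; 48 h, 37 °C; CellTiter-Glo luminescence; % activity normalised to DMSO and no-cell wells; curves fitted, classed by r2 and efficacy.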
MCF10A rereplic: induces DNA re-replication in MCF 10a normal breast cells; MCF 10A DNA re-replication, Hoechst nuclear intensity, 48 h; Potency, µM (series often up to 46.1 µM), for inactives: at the highest dose activity, positive = re-replication, usual class: activators; actives 2.9% (n = 350,000); AID 624296; further: % of control where 0% means no effect; nearly all actives have a fitted effect of over 50% in size
HT1080NT lethal: kills 2HG-producing HT-1080-NT fibrosarcoma cells | HT-1080-NT fibrosarcoma viability, CellTiter-Glo ATP luminescence, 48 h | Potency, µM (top dose mostly 46.1 µM), without a hit: at the top dose activity, negative = less viability, hits mostly cytotoxic | actives 1.6% (n = 360,000);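 further: NT is the 2HG producing partner of a matched IDH1 knockdown line; 0% = DMSO-treated cells and -100% = media-only wells without cells; nearly all actives have a fitted effect of over 55% in size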
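Toxicity toward the 2HG-producing NT line was scored as %Activity, normalised to DMSO and no-cell wells, from CellTiter-Glo luminescence after 48 hours' treatment.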
Numbers without * were called inactive; [ ] = remark or other dose. The call rests on the fitted dose curve; in most records, active means well fitted curve in the direction sought with a large enough effect; inconclusive means small, poorly fitted or top-dose-only effect, or another doubt; inactive means no such curve, though single readings can be large; an effect the other way counts as inactive or inconclusive. Potency means the concentration at half of the fitted maximal effect.

Screening Cc1cc(C)cc(NC(=S)N=Nc2c(O)n(C)c3ccc(S(=O)(=O)N4CCOCC4)cc23)c1 returned KB-V1 cytotox inactive, SW480 rereplic inconclusive, KB-3-1 cytotox inactive, HT1080 IDH1KD tx -16%, MCF10A rereplic -5% and HT1080NT lethal -13%.
CCOc1ccc(NC(=O)c2ccccn2)cc1 was read as KB-V1 cytotox 21µM*, SW480 rereplic -2%, KB-3-1 cytotox inconclusive, HT1080 IDH1KD tx inconclusive, MCF10A rereplic 21% and HT1080NT lethal inconclusive.
COc1cc(/C=C/c2ccc3cccc(O)c3n2)cc(Br)c1OC was read as KB-V1 cytotox inconclusive, SW480 rereplic inconclusive, KB-3-1 cytotox 15µM*, HT1080 IDH1KD tx inconclusive, MCF10A rereplic 15µM* and HT1080NT lethal inconclusive.
Cc1cnc(C(=O)N2CCc3c([nH]c4ccccc34)C2c2ccc(F)cc2)cn1 (stereo not given) was read as KB-V1 cytotox inactive, SW480 rereplic 13%, KB-3-1 cytotox inconclusive, HT1080 IDH1KD tx -26%, MCF10A rereplic 4% and HT1080NT lethal -24%.
`O=C(NCc1ccco1)C1CC(c2ccccc2O)=NO1` (stereo not given) gave KB-V1 cytotox inactive, SW480 rereplic 29%, KB-3-1 cytotox inactive, HT1080 IDH1KD tx inconclusive, MCF10A rereplic inconclusive and HT1080NT lethal -3%.
`COc1ccc(C2CC(c3cccs3)=NN2C(=O)CSc2nc3ccccc3s2)cc1` (stereo not given) gave KB-V1 cytotox inactive, SW480 rereplic 16%, KB-3-1 cytotox inactive, HT1080 IDH1KD tx 1%, MCF10A rereplic 33% and HT1080NT lethal 0%.
Screening Cc1ccc(C(=O)Nc2cccc(S(=O)(=O)N3CCCCC3)c2)cc1[N+](=O)[O-] returned KB-V1 cytotox inconclusive, SW480 rereplic -31%, KB-3-1 cytotox 21µM*, HT1080 IDH1KD tx -23%, MCF10A rereplic inconclusive and HT1080NT lethal -5%.
For O=C(O)c1ccccc1NS(=O)(=O)c1cccc(C(F)(F)F)c1 the results were KB-V1 cytotox inactive, SW480 rereplic -13%, KB-3-1 cytotox inactive, HT1080 IDH1KD tx 8%, MCF10A rereplic -3% and HT1080NT lethal -3%.
Screening O=C(Nc1ccc2c(c1)OCCO2)c1cccc(S(=O)(=O)N2CCCCC2)c1 returned KB-V1 cytotox 16µM*, SW480 rereplic 0%, KB-3-1 cytotox inactive, HT1080 IDH1KD tx -11%, MCF10A rereplic inconclusive and HT1080NT lethal -3%.
`CC1(C)CC(=O)c2c(nc3ccccc3c2N)C1` gave KB-V1 cytotox inactive, SW480 rereplic -1%, KB-3-1 cytotox inactive, HT1080 IDH1KD tx 12%, MCF10A rereplic 13% and HT1080NT lethal 8%.
`COc1ccc(C(CCNCc2ccc(F)cc2)c2ccc(F)cc2)cc1` (stereo not given) gave KB-V1 cytotox inconclusive, KB-3-1 cytotox inconclusive, HT1080 IDH1KD tx 23µM*, MCF10A rereplic 5.2µM* and HT1080NT lethal inconclusive.
Screening COc1ccc(CNC(=O)c2cnn3c(C)c(Cc4ccc(F)cc4)c(C)nc23)cc1 returned KB-V1 cytotox inactive and KB-3-1 cytotox inactive.
For COCCn1c(-c2ccc(SC)cc2)nc2c1c(=O)[nH]c(=O)n2CC(C)C the results were KB-V1 cytotox inconclusive, SW480 rereplic -6%, KB-3-1 cytotox inactive, HT1080 IDH1KD tx -12%, MCF10A rereplic 13% and HT1080NT lethal 1%.
CCC(CO)Oc1cc(NCc2ccc(C)c(C)c2)c2ncn(C(C)C)c2c1 (stereo not given) was read as KB-V1 cytotox inactive, SW480 rereplic 5.2µM*, KB-3-1 cytotox inconclusive, HT1080 IDH1KD tx -16%, MCF10A rereplic 15µM* and HT1080NT lethal inconclusive.
`CN(CC(=O)Nc1cccc(S(=O)(=O)N2CCCC2)c1)CC(=O)Nc1ccc(F)c(F)c1F` gave KB-V1 cytotox 21µM*, SW480 rereplic 2%, KB-3-1 cytotox inactive, HT1080 IDH1KD tx 2%, MCF10A rereplic 0% and HT1080NT lethal -13%.
Screening O=CNc1ccc2c3c(cccc13)-c1ccccc1-2 returned KB-V1 cytotox inconclusive, SW480 rereplic 2.3µM*, KB-3-1 cytotox inactive, HT1080 IDH1KD tx -5%, MCF10A rereplic inconclusive and HT1080NT lethal -11%.
For OC(CNCCc1ccccc1)COc1ccc(OCC(O)CNCCc2ccccc2)cc1 (stereo not given) the results were KB-V1 cytotox inconclusive, SW480 rereplic inconclusive, KB-3-1 cytotox 21µM*, HT1080 IDH1KD tx 23µM*, MCF10A rereplic inconclusive and HT1080NT lethal inconclusive.
`Cc1cccc(-c2nc(S(=O)(=O)c3ccccc3)c(N3CCN(c4ccccc4)CC3)o2)c1` gave KB-V1 cytotox inactive and KB-3-1 cytotox inactive.
CCCn1c(=O)c2c(C(F)(F)F)cc(-c3ccco3)nc2n(CCC)c1=O was read as KB-V1 cytotox inactive, SW480 rereplic 2%, KB-3-1 cytotox inactive, HT1080 IDH1KD tx -4%, MCF10A rereplic inconclusive and HT1080NT lethal 3%.
CCCCOc1ccc(C(=O)Nc2cccc(C)n2)cc1 was read as KB-V1 cytotox 16µM*, SW480 rereplic -5%, KB-3-1 cytotox inconclusive, HT1080 IDH1KD tx 3%, MCF10A rereplic inconclusive and HT1080NT lethal -6%.
`Cc1cc(C)cc(NS(=O)(=O)c2ccc3[nH]cc(C(=O)NCc4ccco4)c(=O)c3c2)c1` gave KB-V1 cytotox inactive, SW480 rereplic 17%, KB-3-1 cytotox 7.3µM*, HT1080 IDH1KD tx 5.2µM*, MCF10A rereplic 7% and HT1080NT lethal 2.6µM*.
O=C(NC1CCCCCC1)c1ccc([N+](=O)[O-])s1 was read as KB-V1 cytotox inactive, SW480 rereplic 18µM*, KB-3-1 cytotox inconclusive, HT1080 IDH1KD tx inconclusive, MCF10A rereplic inconclusive and HT1080NT lethal inconclusive.
`COc1ccc(-n2ncc(C(=O)NCc3ccc4c(c3)OCO4)c2C2CCN(C(=O)OC(C)(C)C)CC2)cc1` gave KB-V1 cytotox inactive and KB-3-1 cytotox inactive.
For CC(C)CCNC(=O)c1ccc2c(c1)N(Cc1ccccc1F)C(=O)c1ccccc1S2=O (stereo not given) the results were KB-V1 cytotox inactive and KB-3-1 cytotox inactive.
Cc1cc2c(cc1C)NC(CC(=O)NCc1ccccc1)C(=O)N2 (stereo not given) was read as KB-V1 cytotox inconclusive, SW480 rereplic inconclusive, KB-3-1 cytotox inactive, HT1080 IDH1KD tx -28%, MCF10A rereplic 14µM* and HT1080NT lethal 4%.
For CN(C)c1ccc(C2CNC(c3ccc(Cl)c([N+](=O)[O-])c3)c3[nH]c4ccccc4c32)cc1 (stereo not given) the results were KB-V1 cytotox inactive, SW480 rereplic 15µM*, KB-3-1 cytotox inconclusive, HT1080 IDH1KD tx -23%, MCF10A rereplic 4.1µM* and HT1080NT lethal -7%.
Cc1cc(Cl)ccc1OCC(=O)Nc1cccc(-c2nc3ccccc3o2)c1 was read as KB-V1 cytotox inactive and KB-3-1 cytotox inactive.
